As a reminder, the inhibition is the drop in the measured response relative to a control, in per cent.

Molecules are shown by their SMILES. The whole screen tested about 220,000 compounds, of which about 910 (0.41%) were called active. The list comes from a sample in which actives are over-represented; it also holds similar structures and randomly drawn compounds. Measured potencies and affinities stand elsewhere. Values without a mark were called inactive.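 The calls were made as follows: active = primary inhibition above the hit cutoff, then over 50% inhibition at one or more dose response concentrations (cut at about 23% in these data, passing the limit was not always enough); inconclusive = conflicting primary data, or primary hits not chosen for dose response; inactive = low primary inhibition, or under 50% at every dose.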

The target of this experiment is Aminopeptidase N (Plasmodium falciparum (isolate 3D7)) (UniProt O96935). In words: P. falciparum M1AAP inhibitors, biochemical, fluorogenic H-Leu-NHMec substrate, 1536-well (AID 1445).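 Also: plate controls were DMSO full reaction for no effect and no enzyme background for full effect.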 As to conditions: recombinant M1AAP, H-Leu-NHMec fluorogenic kinetic assay; at 30 µM, hits give high values unless noted.
Aminopeptidase N (Plasmodium falciparum (isolate 3D7)), sequence (O96935 whole entry, looked up): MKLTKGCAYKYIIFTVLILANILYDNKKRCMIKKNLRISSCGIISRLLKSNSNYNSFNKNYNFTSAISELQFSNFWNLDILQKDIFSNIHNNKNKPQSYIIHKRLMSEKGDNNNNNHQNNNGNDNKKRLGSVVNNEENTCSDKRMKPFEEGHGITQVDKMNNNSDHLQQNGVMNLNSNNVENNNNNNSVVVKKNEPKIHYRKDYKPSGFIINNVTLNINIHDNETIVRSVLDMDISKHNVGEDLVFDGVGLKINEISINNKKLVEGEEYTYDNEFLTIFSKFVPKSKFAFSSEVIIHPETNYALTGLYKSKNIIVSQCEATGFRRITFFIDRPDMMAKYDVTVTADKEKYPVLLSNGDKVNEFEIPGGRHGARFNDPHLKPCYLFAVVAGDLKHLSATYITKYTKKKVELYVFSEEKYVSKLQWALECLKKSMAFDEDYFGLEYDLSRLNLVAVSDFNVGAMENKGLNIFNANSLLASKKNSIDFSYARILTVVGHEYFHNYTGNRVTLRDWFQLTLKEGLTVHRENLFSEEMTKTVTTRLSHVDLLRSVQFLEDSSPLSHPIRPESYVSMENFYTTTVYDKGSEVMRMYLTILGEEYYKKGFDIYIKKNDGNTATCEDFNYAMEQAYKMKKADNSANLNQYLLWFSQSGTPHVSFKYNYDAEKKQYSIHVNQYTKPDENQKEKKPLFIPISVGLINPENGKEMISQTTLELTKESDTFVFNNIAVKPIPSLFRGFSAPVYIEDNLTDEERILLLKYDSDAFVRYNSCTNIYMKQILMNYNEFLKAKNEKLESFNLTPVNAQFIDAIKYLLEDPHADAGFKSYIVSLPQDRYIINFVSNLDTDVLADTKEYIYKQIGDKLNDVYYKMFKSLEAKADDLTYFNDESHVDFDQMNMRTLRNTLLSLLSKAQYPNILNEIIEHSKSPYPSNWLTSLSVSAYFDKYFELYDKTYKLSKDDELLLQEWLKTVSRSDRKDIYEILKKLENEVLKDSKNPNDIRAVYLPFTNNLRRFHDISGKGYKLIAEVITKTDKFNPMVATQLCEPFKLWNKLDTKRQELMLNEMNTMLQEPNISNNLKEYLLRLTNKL
Take `Cc1ccc(S(=O)(=O)Nc2ccccc2C(=O)OC(C)C(=O)Nc2ccc3ccccc3c2)cc1[N+](=O)[O-]` (stereo not drawn): the inhibition is -0.95%.
For `CCOc1cc(N2CCOCC2)c(OCC)cc1NC(=O)C(NC(=O)c1ccco1)C(C)C` (stereo not drawn), the inhibition is 8.28%.
With `O=C(COc1ccc(Br)cc1)N1CCOCC1`, the inhibition was -2.69%.
On to `COc1ccc(/C=C\C(=O)NCC(=O)N/N=C/c2ccc(O)cc2O)cc1`, for which the inhibition was 33.7%.
With `CC(=O)Nc1ccccc1-c1nc2ccc(C(=O)N3CCN(c4cccc(C)c4)C(C)C3)cc2[nH]c1=O` (stereo not drawn), the inhibition is 6.05%.
Regarding `Cc1nc(SCC(=O)O)c2oc3ccccc3c2n1`, the inhibition is 3.31%.
Turning to `COc1ccc(NC(=S)N2CCN(C(=O)C3CCCO3)CC2)c(OC)c1` (stereo not drawn), the inhibition was 1.1%.
Take `Cc1cccc(-c2c3c(=O)n(C)c(=O)n(C)c3cn2C(C)(C)C)c1`: the inhibition was 7.14%.
In the case of `CCN1CC(CN(C)Cc2cn(-c3cccc(C)c3)nc2-c2cccc(F)c2)CC1=O` (stereo not drawn), the inhibition is 0.42%.
In the case of `COc1ccc(NC(=O)Cn2nnc(C(=O)NCCc3ccc(OC)c(OC)c3)c2N)c(OC)c1` it was 0.32%; in that of `COc1ccc(N2CSC3=C(C#N)C(c4cccs4)CC(=O)N3C2)cc1` (stereo not drawn), 31.7%.
Consider `CC(C(=O)NC1=NCCS1)N1C(=O)c2ccccc2C1=O` (stereo not drawn), for which the inhibition is 22.3%.
Take `O=C(COc1ncnc2ccccc12)NCCc1ccccc1`: the inhibition is 1.63%.
Consider `O=S(=O)(Nc1cccnc1)c1ccc(Cl)cc1`, for which the inhibition was 1.51%.
As to `CCOc1ccc(C(Nc2cccnc2)c2cc(Cl)c3cccnc3c2O)cc1` (stereo not drawn), the inhibition was -6.83%.
Consider `O=c1[nH]c(N2CCOCC2)nc2c1CCCC2`, for which the inhibition was 15.6%.
Turning to `Cc1cccn2c(=O)c3cc(C(=O)NCC4CCCO4)c(=N)n(CCN4CCOCC4)c3nc12` (stereo not drawn), the inhibition is 8.4%.
To `C=CCN(C(=O)Cn1c(C(=O)OC)cc2oc(C)cc21)c1ccccc1` belongs 0.64%; to `O=C(O)CC(C(=O)O)N1C(=O)/C(=C/c2ccc(-c3nc4ccccc4s3)o2)SC1=S` (stereo not drawn), 24.7% (active); to `COc1ccccc1C(=O)Nc1ccccc1C(=O)N1CCCC1`, 5.88%.
In the case of `CC(=O)c1ccc(-c2ccc(/C=C(/Sc3n[nH]c(C)n3)C(=O)O)o2)cc1` it was 5.19%; in that of `CC(CCC(=O)O)C1CC[C@@]2(C)C3C(=O)CC4C(C)(C)C(O)CC[C@]4(C)C3C(=O)C[C@]12C` (stereo partly drawn), 3%; in that of `CCOC(=O)COc1ccc(N)cc1CC(NC(C)=O)(C(=O)OCC)C(=O)OCC`, 6.1%.
For the compound `O=C(N/N=C/c1ccccc1Cl)c1[nH]c2ccc(Br)cc2c1-c1ccccc1`, the inhibition is -5.79%.
For the compound `COc1ccc(-c2cc(=Nc3c(C)n(C)n(-c4ccccc4)c3=O)c3ccccc3o2)cc1`, the inhibition is 10.6%.
`COCCNc1oc(-c2ccccc2Cl)nc1C#N`: the inhibition was 10.4%.
In the case of `Cc1ccccc1C(=O)NC1CCN(CC(=O)NCc2ccc(F)cc2)CC1` it was 3.39%; in that of `O=C(NCCc1c[nH]c2ccccc12)C(=O)NCC1OCCCN1S(=O)(=O)c1ccc(F)cc1` (stereo not drawn), 4.14%; in that of `Cn1c(-c2ccc[nH]c2=O)nc2cc(Cl)ccc21`, 3.43%.
As for `O=C(OC1CCOC1=O)c1ccc(Cl)c(S(=O)(=O)N2CCCCC2)c1` (stereo not drawn), the inhibition was 1.33%.
In the case of `Cc1sc2ncnc(SCC(=O)N3CCC(c4noc5ccc(F)cc45)CC3)c2c1C` it was 1.38%; in that of `Nc1ccc2nc(-c3ccccc3)sc2c1`, 33.2%.
In the case of `COc1ccc(-n2c(SCC(=O)Nc3cc(C)on3)nc3c([nH]c4ccccc43)c2=O)cc1` it was 0.91%; in that of `O=C1OCC2=C1C(c1ccccc1)CC(=O)N2c1ccccc1` (stereo not drawn), 5.38%.
In the case of `Cc1ccc(S(=O)(=O)CCc2nnc(NC(=O)c3cccs3)s2)cc1`, the inhibition is -1.23%.
For `O=C1N(Cc2ccccc2)CCCC12CCCN(Cc1ccccc1)C2=O`, the inhibition was 8.22%.
For the compound `O=S(=O)(Nc1nccs1)c1ccc(Cl)cc1`, the inhibition is -5.71%.
With `Cc1cccc(-c2nc3ccccc3c(=O)n2NC(=O)c2cccnc2Cl)c1`, the inhibition is 8.24%.
Regarding `Cc1cc(C)n(-c2cc(-n3nc(C)cc3C)ncn2)n1`, the inhibition is 7.79%.
Regarding `COCCNc1oc(-c2ccc(C)cc2)nc1C#N`, the inhibition is 19.1%.
As to `COc1cccc2[nH]c3c(=O)n(CCCN4CCOCC4)cnc3c12`, the inhibition is 4.76%.
For `CN1CCN(CC(=O)NC2CCCCC2)CC1`, the inhibition was -3.84%.
`CCOc1ccc(S(=O)(=O)Nc2ccc(C(=O)NN)cc2)cc1`: the inhibition was 4.26%.
In the case of `CC(C)(C)NC(=O)C(=O)NNC(=O)COc1ccccc1`, the inhibition is 20.1%.
In the case of `COc1ccccc1NC(=O)C(C)NS(=O)(=O)c1ccc(Cl)cc1` (stereo not drawn), the inhibition is 0.77%.
To `N#C/C(=C\c1ccc(Cl)cc1)c1nc2ccccc2o1` belongs 15.7%; to `COC(=O)/C=C/c1ccsc1NC(C)=O`, 7.35%.
As for `O=C(c1ccco1)n1nc(-c2cccnc2)nc1NCc1ccco1`, the inhibition was 16.8%.
To `CCCn1c(=N)c(C(=O)NCC2CCCO2)cc2c(=O)n3cccc(C)c3nc21` (stereo not drawn) belongs 7.23%.
To `Cc1ccc(C(=O)NC(=S)NCC2CCCO2)cc1Br` (stereo not drawn) belongs 3.05%; to `CCc1c(C)c2cc(Cl)c(O)c(CN(C)C)c2oc1=O`, -5.92%.
As to `O=C(CNC(=O)c1ccccc1Br)N/N=C/c1ccccc1O`, the inhibition is -1.99%.
For `Cc1ccc(-n2c(SCc3cn4ccsc4n3)nc3ccccc3c2=O)cc1`, the inhibition is 25.9% (active).
For the compound `CCOC(=O)C1(CC2CCCCO2)CCN(C(=O)Nc2ccccc2CC)CC1` (stereo not drawn), the inhibition was 1.45%.
To `CCOc1cc(/C=C2\SC(=Nc3ccccc3)N(c3ccccc3)C2=O)ccc1OCC(=O)O` belongs 8.93%; to `CCN(CC)CCOC(=O)c1cccc2c1-c1ccccc1C2O` (stereo not drawn), 1.02%; to `Cc1cccc(N2C(N)=C(C#N)C(C#N)(C#N)C2c2ccccc2)c1` (stereo not drawn), 7.85%.
Consider `O=C(CN1CCOCC1)Nc1c(-c2ccccc2)c2cc(Br)ccc2[nH]c1=O`, for which the inhibition is 28.2% (active).
Take `Cc1ccc(-n2c(-c3ccco3)n[nH]c2=S)cc1`: the inhibition was 0.43%.
Turning to `O=C(O)CCC(=O)N(Cc1cccnc1)Cc1cccc(F)c1`, the inhibition was 6.62%.
With `Cc1cccc(NC(=O)c2ccccc2OCC(=O)c2ccc(F)cc2)c1`, the inhibition is 3.15%.
As to `Nc1ccc(Nc2nc(-c3cc4ccccc4oc3=O)cs2)cc1`, the inhibition was 6.86%.
For the compound `CCCCOC(=O)Nc1nnc(CCOCC)s1`, the inhibition is 2.38%.

The values above are taken from PubChem BioAssay AID1445 (SRMLSC, 2008).
